Experimental findings from PubChem BioAssay (NCATS) are described below.

Test [1] is described as follows: Quantitative High-Throughput drug screen in 47 multiple myeloma cell lines against the NCATS MIPE library collection: Karpas620_DSMZ cell viability assay (AID 1918959). Note: nearly all actives have a fitted effect of over 30% in size. Note: potency is the fitted concentration of half-maximal effect. The essentials: (§1)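 Inhibition of cell viability is measured here. Each line was plated at 500 cells per well, treated with MIPE 4.0 drugs, kept 48 hours at 37C, then assayed for ATP content by CellTiter-Glo luminescence.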

Test [2] is described as follows: Quantitative High-Throughput drug screen in 47 multiple myeloma cell lines against the NCATS MIPE library collection: KMM1_JCRB cell viability assay (AID 1918960). Note: nearly all actives have a fitted effect of over 30% in size. Note: potency is the fitted concentration of half-maximal effect. The essentials:
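Myeloma cells at 500 per well in 1536-well format treated with MIPE 4.0 library by pin transfer for 48 h at 37C, 5% CO2. Viability from ATP luminescence (CellTiter-Glo), normalized to DMSO (100%) and media-only (0%) wells.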

A short description of test [3]: Quantitative High-Throughput drug screen in 47 multiple myeloma cell lines against the NCATS MIPE library collection: H1112_PLB cell viability assay (AID 1918967; note: nearly all actives have a fitted effect of over 30% in size; note: potency is the fitted concentration of half-maximal effect). The essentials: (§2)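 Steps: seed 500 cells per well; pin-transfer MIPE 4.0 library; incubate 48 h at 37C, 5% CO2, humidified; add CellTiter-Glo, 5 min room temperature; read luminescence.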
A short description of test [4]: Quantitative High-Throughput drug screen in 47 multiple myeloma cell lines against the NCATS MIPE library collection: KMS27_JCRB cell viability assay (AID 1918970). Note: nearly all actives have a fitted effect of over 30% in size. Note: potency is the fitted concentration of half-maximal effect. In short, it runs like this:
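Myeloma cells (500 per well) were exposed to MIPE 4.0 compounds for 48 h at 37 °C, 5% CO2; viability was read as ATP luminescence with CellTiter-Glo, normalized to DMSO-only (100%) and media-only (0%) wells.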

Test [5] is described as follows: Quantitative High-Throughput drug screen in 47 multiple myeloma cell lines against the NCATS MIPE library collection: KMS26_JCRB cell viability assay (AID 1918975). Note: nearly all actives have a fitted effect of over 45% in size. Note: potency is the fitted concentration of half-maximal effect. In short, it runs like this:
(§3)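 Viability readout: CellTiter-Glo luminescence following 5 min room-temperature incubation with reagent. Prior exposure: 48 h, 37C, humidified 5% CO2, 500 cells per well.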

Test [6] in a line: Quantitative High-Throughput drug screen in 47 multiple myeloma cell lines against the NCATS MIPE library collection: MOLP8_DSMZ cell viability assay (AID 1918977). Note: nearly all actives have a fitted effect of over 45% in size. Note: potency is the fitted concentration of half-maximal effect. In short, it runs like this: (§4)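 Viability after 48 h drug exposure was measured as ATP-dependent luminescence. Cells, 500 per well, sat at 37 °C under 5% CO2; DMSO wells set 100%, media-only wells 0%.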
The nature of test [7]: Quantitative High-Throughput drug screen in 47 multiple myeloma cell lines against the NCATS MIPE library collection: NCIH929_DSMZ cell viability assay (AID 1918978). Note: nearly all actives have a fitted effect of over 35% in size. Note: potency is the fitted concentration of half-maximal effect. The essentials: as §4
Test [8] is described as follows: Quantitative High-Throughput drug screen in 47 multiple myeloma cell lines against the NCATS MIPE library collection: INA6_PLB cell viability assay (AID 1918965; note: nearly all actives have a fitted effect of over 55% in size; note: potency is the fitted concentration of half-maximal effect). In short, it runs like this: (§5)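 qHTS of the MIPE 4.0 collection: 500 myeloma cells/well, 48 h drug exposure at 37C in 5% CO2, then CellTiter-Glo for 5 min at room temperature before luminescence reading.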

Test [9] can be described thus: Quantitative High-Throughput drug screen in 47 multiple myeloma cell lines against the NCATS MIPE library collection: Karpas25_ECACC cell viability assay (AID 1918968; note: nearly all actives have a fitted effect of over 35% in size; note: potency is the fitted concentration of half-maximal effect). In short, it runs like this: as §2
A short description of test [10]: Quantitative High-Throughput drug screen in 47 multiple myeloma cell lines against the NCATS MIPE library collection: KMS12BM_JCRB cell viability assay (AID 1918971). Note: nearly all actives have a fitted effect of over 35% in size. Note: potency is the fitted concentration of half-maximal effect. In short, it runs like this: as §3
The nature of test [11]: Quantitative High-Throughput drug screen in 47 multiple myeloma cell lines against the NCATS MIPE library collection: KMS12PE_JCRB cell viability assay (AID 1918972). Note: nearly all actives have a fitted effect of over 30% in size. Note: potency is the fitted concentration of half-maximal effect. The essentials: as §5
The nature of test [12]: Quantitative High-Throughput drug screen in 47 multiple myeloma cell lines against the NCATS MIPE library collection: Karpas417_ECACC cell viability assay (AID 1918961). Note: potency is the fitted concentration of half-maximal effect. Particulars: Karpas417 myeloma viability, CellTiter-Glo ATP luminescence, 48 h; viability (% of DMSO): at 45.8 µM (top of the series). In short, it runs like this:
as §5
A general note: Cellular ATP, detected with luciferase, serves as a proxy for viable cell number.

The nature of test [13]: Quantitative High-Throughput drug screen in 47 multiple myeloma cell lines against the NCATS MIPE library collection: JIM3_ECACC cell viability assay (AID 1918963; note: nearly all actives have a fitted effect of over 35% in size; note: potency is the fitted concentration of half-maximal effect). The essentials: as §1
Test [14] is described as follows: Quantitative High-Throughput drug screen in 47 multiple myeloma cell lines against the NCATS MIPE library collection: JJN3_DSMZ cell viability assay (AID 1918966; note: nearly all actives have a fitted effect of over 50% in size; note: potency is the fitted concentration of half-maximal effect). The essentials: as §2
A short description of test [15]: Quantitative High-Throughput drug screen in 47 multiple myeloma cell lines against the NCATS MIPE library collection: KMS20_JCRB cell viability assay (AID 1918973). Note: nearly all actives have a fitted effect of over 45% in size. Note: potency is the fitted concentration of half-maximal effect. The essentials: as §2
A short description of test [16]: Quantitative High-Throughput drug screen in 47 multiple myeloma cell lines against the NCATS MIPE library collection: MMM1_PLB cell viability assay (AID 1918976). In short, it runs like this:
as §4

Test [17] is described as follows: Quantitative High-Throughput drug screen in 47 multiple myeloma cell lines against the NCATS MIPE library collection: JIM1_ECACC cell viability assay (AID 1918964). The essentials: as §2
Test [18] can be described thus: Quantitative High-Throughput drug screen in 47 multiple myeloma cell lines against the NCATS MIPE library collection: KHM11_PLB cell viability assay (AID 1918962). Note: nearly all actives have a fitted effect of over 35% in size. Note: potency is the fitted concentration of half-maximal effect. The essentials: as §1
A short description of test [19]: Quantitative High-Throughput drug screen in 47 multiple myeloma cell lines against the NCATS MIPE library collection: KMS21BM_JCRB cell viability assay (AID 1918974). Note: potency is the fitted concentration of half-maximal effect. Particulars: ATP luminescence, 48 h; viability: at 45.8 µM (top of the series) unless noted. The essentials:
as §2

Records with an inconclusive call do not appear. Calls of active or inactive are those of the source. Calls come from the whole dose curve; as a rule, active = well fitted curve in the direction sought with a large enough effect; inconclusive = small, poorly fitted or top-dose-only effect, or another doubt; inactive = no such curve, though single readings can be large; an effect the other way counts as inactive or inconclusive.

`O=C(NOCC(O)CO)c1cc(Br)c(F)c(F)c1Nc1ccc(I)cc1F` (stereo unspecified): the Potency entry in test [1], in test [2], in [4], in test [5] and in test [6] was “inactive” throughout. For the same compound, the Potency in test [3] was 0.118 µM (active); in [7] it was 1.05 µM (active).
With `N[C@@]1(C(=O)O)CS(=O)(=O)[C@H]2[C@H](C(=O)O)[C@H]21`, the Potency result in test [1] and in [6] was “inactive” throughout. Also, the Potency in test [8] was 14.8 µM (active).
For the compound `O=C1NC(=O)C(=Cc2ccc3nccnc3c2)S1`, the Potency was 3.63 µM (active) in [1]; 2.04 µM (active) in test [2]; 7.24 µM (active) in [8]; 6.45 µM (active) in test [3]; 5.75 µM (active) in test [9]; 2.29 µM (active) in test [4]. The Potency was 8.12 µM (active) in [10], 1.15 µM (active) in test [11], 12.9 µM (active) in [5] and 3.63 µM (active) in test [7].
Regarding `CC(C)=CC[C@@H](O)C1=CC(=O)c2c(O)ccc(O)c2C1=O`, the Potency in test [1] was 9.35 µM (active); in test [12], 1.18 µM (active); in [13], 16.6 µM (active); in test [8], 0.296 µM (active); in [14], 0.372 µM (active); in [3], 7.43 µM (active). Moreover, the Potency in test [9] is 5.26 µM (active); in test [4], 20.9 µM (active); in [10] it was 0.935 µM (active); in [11], 18.7 µM (active); in test [15] it was 14.8 µM (active); in test [5], 0.418 µM (active). Further, the Potency is 1.05 µM (active) in [16], 0.418 µM (active) in [6] and 0.264 µM (active) in test [7].
Turning to `CO[C@H]1C[C@@H]2CC[C@@H](C)[C@@](O)(O2)C(=O)C(=O)N2CCCC[C@@H]2C(=O)O[C@H]([C@H](C)C[C@@H]2CC[C@H](OC(=O)C(C)(CO)CO)[C@H](OC)C2)CC(=O)[C@H](C)C=C(C)[C@@H](O)[C@@H](OC)C(=O)[C@H](C)C[C@H](C)C=CC=CC=C1C`, the Potency in test [1] is 9.35 µM (active); in test [13], 20.9 µM (active); in test [9], 13.2 µM (active); in test [15], 11.8 µM (active); in test [7], 18.7 µM (active).
`COc1ccc2cc(-c3nc(-c4ccc(S(C)=O)cc4)[nH]c3-c3ccncc3)ccc2c1` (stereo unspecified): the Potency in [1] is 18.7 µM (active); in test [2] it was 23.5 µM (active); in test [13], 23.5 µM (active); in test [8], 14.8 µM (active); in test [9], 26.4 µM (active); in [15], 7.43 µM (active). The Potency entry in test [6] is “inactive”.
With `c1cc(-c2sc(-c3ccncc3)c(-c3ccncc3)c2-c2ccncc2)ccn1`, the Potency result in test [1] and in test [6] was “inactive” throughout. Also, the Potency in test [8] was 18.7 µM (active); in [4], 3.32 µM (active); in [11], 2.96 µM (active); in [7], 8.33 µM (active).
Regarding `CC(C)(C)Cn1c(N)nc2ccc(-c3[nH]c(C(C)(C)C)nc3-c3ccc(F)cc3)nc21`, the Potency result in test [1], in test [2], in [17], in [4] and in test [11] was “inactive” in each case. Also, the Potency was 20.9 µM (active) in [3], 23.5 µM (active) in [10], 20.9 µM (active) in test [16] and 7.43 µM (active) in test [6].
Regarding `OC[C@H]1O[C@@H](Oc2cc(O)cc(C=Cc3ccc(O)cc3)c2)[C@H](O)[C@@H](O)[C@H]1O`, the Potency entry in test [1], in test [13], in test [4], in [10], in [11] and in test [5] was “inactive” throughout. The Potency result in test [6] is “inactive”.
For `CS(=O)(=O)N(Cc1ccco1)CC(O)Cn1c2ccccc2c2ccccc21` (stereo unspecified), the Potency entry in test [1], in test [17], in [3], in test [4] and in [11] was “inactive” in each case. The Potency in test [13] was 14.8 µM (active); in [8] it was 18.7 µM (active); in [9] it was 6.62 µM (active); in test [10], 20.9 µM (active); in test [16], 20.9 µM (active).
As to `CC(C)(C)NC(=O)Nc1cccc(Nc2ncc(F)c(NC(C)(C)CO)n2)c1`, the Potency entry in test [1], in test [3], in [15], in test [6] and in [7] was “inactive” in each case. Further, the Potency in test [8] was 18.7 µM (active); in test [11], 3.32 µM (active).
With `Oc1ccc(C2CCN(c3ccnc4ccccc34)CC2)cc1O`, the Potency was 16.6 µM (active) in test [1]; 8.33 µM (active) in [18]; 11.8 µM (active) in test [13]; 7.43 µM (active) in [8]; 16.6 µM (active) in [14]; 7.43 µM (active) in [9]. The Potency in test [4] is 18.7 µM (active); in test [10], 16.6 µM (active); in test [11], 18.7 µM (active); in test [15] it was 18.7 µM (active); in test [19], 23.5 µM (active); in [5], 18.7 µM (active). In addition, the Potency in [16] was 9.35 µM (active).
Turning to `CCOC(CN1C(=O)[C@](CC(=O)Nc2ccc(C)cc2)(NC(=O)Nc2ccc(C)cc2)c2ccccc21)OCC`, the Potency was 16.6 µM (active) in test [1], 16.6 µM (active) in test [12], 23.5 µM (active) in test [8] and 26.4 µM (active) in [4]. Moreover, the Potency result in [3] and in test [6] was “inactive” each time.
`Cc1ccccc1C(C(=O)NC1CCCCC1)N(C(=O)Cn1ccnc1C)c1cccc(F)c1` (stereo unspecified): the Potency entry in test [1], in [2], in test [13], in [8], in test [4] and in [7] was “inactive” throughout. Also, the figures for the Potency in [11] and in [16] were 2.35 µM (active) and 10.5 µM (active), respectively.
`CC(=O)Oc1cc2c(s1)CCN(C(C(=O)C1CC1)c1ccccc1F)C2` (stereo unspecified): the Potency in [1] is 1.18 µM (active); in [8], 4.69 µM (active); in test [14], 2.35 µM (active); in test [3], 2.96 µM (active); in [9] it was 1.87 µM (active); in test [5], 2.96 µM (active).
Regarding `CON=C(C(=O)N[C@@H]1C(=O)N2C(C(=O)OCOC(=O)C(C)(C)C)=C(C=Cc3scnc3C)CS[C@H]12)c1csc(N)n1`, the Potency was 16.6 µM (active) in test [1], 20.9 µM (active) in test [12], 18.7 µM (active) in test [18] and 18.7 µM (active) in [8]. The Potency entry in test [13], in test [3], in test [10], in test [15] and in test [6] was “inactive” throughout.
With `COc1ccc2c3c1OC1C[C@@H](O)C=C[C@@]31CCN(C)C2` (stereo partly specified), the Potency result in test [1], in test [2], in test [17], in [4] and in test [11] was “inactive” each time. Further, the results for the Potency in test [14] and in test [7] were 4.18 µM (active) and 16.6 µM (active), respectively.
For `COc1ccc(-c2coc3cc(O)cc(O)c3c2=O)cc1`, the Potency in test [1] is 18.7 µM (active). The Potency entry in [13], in test [14], in test [9], in test [10], in test [15] and in [6] was “inactive” throughout. Further, the Potency entry in test [7] is “inactive”.
As for `O=C(O)C=Cc1ccc(O)c(O)c1`, the Potency is 20.9 µM (active) in test [1]; 14.8 µM (active) in test [12]; 16.6 µM (active) in test [4]; 13.2 µM (active) in test [19]; 7.43 µM (active) in test [16]; 20.9 µM (active) in [6]. Further, the Potency entry in test [18] and in [3] was “inactive” each time.
